Results: PubChem BioAssay (EPA / NIEHS)
Activity calls are given as the source filed them. Rule for the calls: active = hit-call score of the fitted dose curve at least 0.9, where 1 is the maximum; inactive = score below 0.9.

Read-out: Paternally Expressed 10 (PEG10), PEG10 (gene 23089)
Assay: LTEA_HepaRG_PEG10: Life Technologies and Expression Analysis (LTEA) Assay for Paternally Expressed 10 (PEG10) using HepaRG (AID 2283520);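 for AC50: differentiated HepaRG human liver cells in serum-free induction medium with 0.5% DMSO; PEG10 transcript by qRT-PCR normalised to ACTB GAPDH and POLR2A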
Conditions: mRNA level, 48 h; actives raise or lower the signal
Procedure, shortened: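 After 48 h exposure of differentiated HepaRG cells (0.5% DMSO vehicle, eight concentrations up to 100 uM, duplicates), PEG10 mRNA was measured by TaqMan qRT-PCR. Values were normalised to endogenous control genes and analysed bidirectionally against vehicle.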

AC50, active:
NC(=Nc1ccccc1)Nc1ccccc1 19.3 µM
CC(C)NCC(O)c1ccc(O)c(O)c1 (centres undefined) 0.149 µM
COc1ccc(C(=O)Nc2nc3ccccc3c(NCc3ccccc3)c2C#N)cc1 16.1 µM
CN(C)C(=O)NC1(c2ccccc2)CCN(CC[C@@]2(c3ccc(F)c(F)c3)CN(C(=O)c3ccccc3)CCO2)CC1 1.35 µM
CCc1cc(C2=C(C(=O)O)N(c3ccccc3C(F)(F)F)S(=O)(=O)c3ccccc32)cc2c1OCO2 28.5 µM
Nc1nc(=S)c2[nH]cnc2[nH]1 7.2 µM
CCc1nc(N)nc(N)c1-c1ccc(Cl)cc1 38.9 µM
CN(C)C(=O)NC1(c2ccccc2)CCN(CCC[C@]2(c3ccc(Cl)c(Cl)c3)CCCN(C(=O)c3ccccc3)C2)CC1 12.5 µM
O=C(NS(=O)(=O)/C=C/c1cccs1)c1ccc(F)cc1Br 50 µM

outcome, inactive:
CC(COCC(C)OC(=O)c1ccccc1)OC(=O)c1ccccc1 (centres undefined)
CCCCCCCCCCCCCCOS(=O)(=O)O
CC(C)(O)c1ccc(CNC(=O)c2cccnc2Oc2ccc(F)cc2)cc1
CC(C)(C)c1ccccc1
CC(=O)O
C/C=C/C=C/C(=O)O
CC(N)=O
O=C(Oc1ccccc1)c1cccc(C(=O)Oc2ccccc2)c1
CCCC[C@H]1CN(CC2CCOCC2)C(=O)OC12CCN(C1(C)CCN(C(=O)c3c(C)ncnc3C)CC1)CC2
CC(C)c1cccc(C(C)C)c1NC(=O)NS(=O)(=O)c1cc(C(C)(C)O)co1
O=C1c2c(O)cccc2Cc2cccc(O)c21
O=C1O[C@H]([C@H](O)CO)C(O)=C1O
Oc1ccccc1O
O=Cc1ccccc1C=O
Cc1cn([C@H]2C=C[C@@H](CO)O2)c(=O)[nH]c1=O
NC1CCCCC1
O=C1NC(=O)C(c2ccccc2)(c2ccccc2)N1
S=c1[nH]c2ccccc2s1
CCCCCCCCCC[N+](C)(C)[O-]
CC(=O)CC(c1ccccc1)c1c(O)c2ccccc2oc1=O (centres undefined)

Read-out: Protein phosphatase 2A (PPP2R4), PTPA (gene 5524)
Assay: LTEA_HepaRG_PPP2R4: Life Technologies and Expression Analysis (LTEA) Assay for Protein phosphatase 2A (PPP2R4) using HepaRG (AID 2283522)
Conditions: mRNA level, 48 h; actives raise or lower the signal
Procedure, shortened: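 Using HepaRG cultures maintained in 0.5% DMSO, chemicals are tested 48 h at up to 100 uM in duplicate. Induction or suppression of PPP2R4 mRNA, measured by qRT-PCR, is fitted bidirectionally against the vehicle baseline.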

outcome, inactive:
NC(=Nc1ccccc1)Nc1ccccc1
CCCCCCCCCCCCCCOS(=O)(=O)O
CC(C)(O)c1ccc(CNC(=O)c2cccnc2Oc2ccc(F)cc2)cc1
COC(=O)[C@H]1[C@H]2C[C@@H]3c4[nH]c5cc(OC)ccc5c4CCN3C[C@H]2C[C@@H](OC(=O)c2cc(OC)c(OC)c(OC)c2)[C@@H]1OC
COc1ccc(C(=O)Nc2nc3ccccc3c(NCc3ccccc3)c2C#N)cc1
CC(N)=O
CCc1cc(C2=C(C(=O)O)N(c3ccccc3C(F)(F)F)S(=O)(=O)c3ccccc32)cc2c1OCO2
CCc1nc(N)nc(N)c1-c1ccc(Cl)cc1
O=C(Oc1ccccc1)c1cccc(C(=O)Oc2ccccc2)c1
CCCC[C@H]1CN(CC2CCOCC2)C(=O)OC12CCN(C1(C)CCN(C(=O)c3c(C)ncnc3C)CC1)CC2
CC(C)c1cccc(C(C)C)c1NC(=O)NS(=O)(=O)c1cc(C(C)(C)O)co1
O=Cc1ccccc1C=O
NC1CCCCC1
O=C(NS(=O)(=O)/C=C/c1cccs1)c1ccc(F)cc1Br
O=C1NC(=O)C(c2ccccc2)(c2ccccc2)N1
CC(=O)CC(c1ccccc1)c1c(O)c2ccccc2oc1=O (centres undefined)

Read-out: Phosphatase and tensin (PTEN), PTEN (gene 5728)
Assay: LTEA_HepaRG_PTEN: Life Technologies and Expression Analysis (LTEA) Assay for Phosphatase and tensin (PTEN) using HepaRG (AID 2283523)
Conditions: mRNA level, 48 h; actives raise or lower the signal
Procedure, shortened: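 HepaRG, 48 h exposure, 8-pt half-log series from 100 uM top, 0.5% DMSO vehicle, duplicates. Readout: Fluidigm qRT-PCR of PTEN transcript; housekeeping normalization (ACTB, GAPDH, POLR2A). Gain or loss fitted relative to DMSO baseline.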

outcome, inactive:
NC(=Nc1ccccc1)Nc1ccccc1
CC(COCC(C)OC(=O)c1ccccc1)OC(=O)c1ccccc1 (centres undefined)
CCCCCCCCCCCCCCOS(=O)(=O)O
CC(C)NCC(O)c1ccc(O)c(O)c1 (centres undefined)
CC(C)(O)c1ccc(CNC(=O)c2cccnc2Oc2ccc(F)cc2)cc1
CC(C)(C)c1ccccc1
COC(=O)[C@H]1[C@H]2C[C@@H]3c4[nH]c5cc(OC)ccc5c4CCN3C[C@H]2C[C@@H](OC(=O)c2cc(OC)c(OC)c(OC)c2)[C@@H]1OC
COc1ccc(C(=O)Nc2nc3ccccc3c(NCc3ccccc3)c2C#N)cc1
CN(C)C(=O)NC1(c2ccccc2)CCN(CC[C@@]2(c3ccc(F)c(F)c3)CN(C(=O)c3ccccc3)CCO2)CC1
CC(=O)O
C/C=C/C=C/C(=O)O
CCc1cc(C2=C(C(=O)O)N(c3ccccc3C(F)(F)F)S(=O)(=O)c3ccccc32)cc2c1OCO2
Nc1nc(=S)c2[nH]cnc2[nH]1
CCc1nc(N)nc(N)c1-c1ccc(Cl)cc1
O=C(Oc1ccccc1)c1cccc(C(=O)Oc2ccccc2)c1
CCCC[C@H]1CN(CC2CCOCC2)C(=O)OC12CCN(C1(C)CCN(C(=O)c3c(C)ncnc3C)CC1)CC2
CC(C)c1cccc(C(C)C)c1NC(=O)NS(=O)(=O)c1cc(C(C)(C)O)co1
O=C1c2c(O)cccc2Cc2cccc(O)c21
O=C1O[C@H]([C@H](O)CO)C(O)=C1O
Oc1ccccc1O
O=Cc1ccccc1C=O
Cc1cn([C@H]2C=C[C@@H](CO)O2)c(=O)[nH]c1=O
CN(C)C(=O)NC1(c2ccccc2)CCN(CCC[C@]2(c3ccc(Cl)c(Cl)c3)CCCN(C(=O)c3ccccc3)C2)CC1
NC1CCCCC1
O=C(NS(=O)(=O)/C=C/c1cccs1)c1ccc(F)cc1Br
O=C1NC(=O)C(c2ccccc2)(c2ccccc2)N1
S=c1[nH]c2ccccc2s1
CCCCCCCCCC[N+](C)(C)[O-]
CC(=O)CC(c1ccccc1)c1c(O)c2ccccc2oc1=O (centres undefined)
